Where “and” joins values, the source holds several entries; their conditions need not be identical. Equal entries are not always repeated. Values without a mark were called inactive. Calls of active or inactive are those of the source. How the calls were made is not given here.

By remaining activity is commonly meant the signal under treatment as a percentage of the control signal.

Experiment [1] concerns Aerobactin synthetase IucA (Klebsiella pneumoniae hvKP1). As to the kind of experiment: IucA enzyme inhibition, primary screen, biochemical, Spectrum library (AID 1346200).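 Further: 100% = wells without compound and 0% = wells lacking enzyme.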 Particulars: malachite green pyrophosphate, A620, at 8 µM, stronger effect = lower value.
In experiment [2] the test system is Aerobactin synthetase IucA (Klebsiella pneumoniae, hypervirulent). As to the kind of experiment: biochemical IucA inhibition screen of LOPAC library by absorbance (AID 1346212).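 Further: 100% = no compound wells and 0% = no enzyme wells.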 The settings on record: IucA enzyme assay, absorbance (OD) readout; stronger effect = lower value;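 tested at 8 µM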.

In the case of `CN1CCN2c3ccccc3Cc3ccccc3C2C1` (stereo not given), the activity remaining in experiment [1] is 119%. The remaining activity in experiment [2] was 120%.
With `CNCCCN1c2ccccc2CCc2ccccc21`, the activity remaining in experiment [1] was 100%. Also, in experiment [2], the remaining activity is 105%.
For the molecule `CC1=C(CC(=O)O)c2cc(F)ccc2/C1=C\c1ccc(S(C)=O)cc1` (stereo not given), the activity remaining in experiment [1] is 90%. For the same molecule, the remaining activity in experiment [2] was 119%.
With `CC1=C(/C=C/C(C)=C/C=C/C(C)=C\C(=O)O)C(C)(C)CCC1`, the activity remaining in experiment [1] was 116%. Also, the remaining activity in experiment [2] is 85.8%.
`NCCCCN=C(N)N`: in experiment [1], the activity remaining was 123%. Moreover, the remaining activity in experiment [2] was 111%.
On the same counts, the results for `CN(C)CCCN1c2ccccc2Sc2ccc(C(F)(F)F)cc21` are 108% and 97%.
As to `CCN(CC)CCOC(=O)c1ccc(N)cc1`, the activity remaining in experiment [1] is 105%. Besides, the remaining activity in experiment [2] was 106%.
As for `CNC(=O)Oc1ccc2c(c1)[C@]1(C)CCN(C)[C@@H]1N2C`, the activity remaining in experiment [1] was 116%. Further, in experiment [2], the remaining activity is 110%.
On the same counts, the results for `Cc1ccc(C(=O)Nc2ccc(S(=O)(=O)O)c3cc(S(=O)(=O)O)cc(S(=O)(=O)O)c23)cc1NC(=O)c1cccc(NC(=O)Nc2cccc(C(=O)Nc3cc(C(=O)Nc4ccc(S(=O)(=O)O)c5cc(S(=O)(=O)O)cc(S(=O)(=O)O)c45)ccc3C)c2)c1` are 69% (active) and 34.4% (active).
Regarding `NCCS`, the activity remaining in experiment [1] is 117%. Moreover, the remaining activity in experiment [2] was 110%.
The like results for `CC(C)NCC(O)COc1cccc2[nH]ccc12` (stereo not given) were, in that order, 103% and 116%.
As to `C#CCN(C)Cc1ccccc1`, the activity remaining in experiment [1] was 122%. For the same molecule, the remaining activity in experiment [2] was 80.8%.
`CC(C)NNC(=O)c1ccncc1`: the activity remaining in experiment [1] is 93.2%. The remaining activity in experiment [2] was 128%.
Take `CCN(Cc1ccncc1)C(=O)C(CO)c1ccccc1` (stereo not given): in experiment [1], the activity remaining is 98.9%. Besides, in experiment [2], the remaining activity was 98.9%.
As to `O=NN(CCCl)C(=O)NCCCl`, in experiment [1], the activity remaining was 123%. Moreover, in experiment [2], the remaining activity is 115%.
For `NS(=O)(=O)c1cc2c(cc1Cl)NC(C1CC3C=CC1C3)NS2(=O)=O` (stereo not given), the activity remaining in experiment [1] is 122%. Further, the remaining activity in experiment [2] was 95.7%.
Turning to `CCCn1c(=O)c2[nH]c(C3CCCC3)nc2n(CCC)c1=O`, in experiment [1], the activity remaining was 82.2%. Also, the remaining activity in experiment [2] was 76.9%.
The like results for `Cc1ccc(Cl)c(Nc2ccccc2C(=O)O)c1Cl` were, in that order, 93.4% and 128%.
As to `FC(F)(F)c1ccccc1-n1ccnc1`, the activity remaining in experiment [1] is 85.9%. Further, in experiment [2], the remaining activity is 102%.
The like results for `O=C(/C=C/c1ccc(O)c(O)c1)OCCc1ccccc1` were, in that order, 78.8% and 105%.
`CCCCNC(=O)NS(=O)(=O)c1ccc(C)cc1`: the activity remaining in experiment [1] was 120%. The remaining activity in experiment [2] was 95.4%.
On the same counts, the results for `NCCCS(=O)(=O)O` are 104% and 111%.
Take `O=C(O)c1cc2cc(Cc3cccnc3)ccc2o1`: the activity remaining in experiment [1] is 121%. Besides, the remaining activity in experiment [2] was 104%.
On to `CCCCNc1ccc(C(=O)OCCN(C)C)cc1`, for which the activity remaining in experiment [1] is 118%. In addition, the remaining activity in experiment [2] is 97.3%.
`CC(=O)N[C@@H](CS)C(=O)O`: the activity remaining in experiment [1] is 110%. Also, the remaining activity in experiment [2] was 108%.
In the case of `CC(=O)Nc1nnc(S(N)(=O)=O)s1`, the activity remaining in experiment [1] was 103%. In experiment [2], the remaining activity is 113%.
Turning to `NNc1nncc2ccccc12`, the activity remaining in experiment [1] is 102%. The remaining activity in experiment [2] is 101%.
The like results for `CN(C)CCOC(c1ccccc1)c1ccccc1` were, in that order, 105% and 100%.
As to `CCn1cc(C(=O)O)c(=O)c2cc(F)c(N3CCNC(C)C3)c(F)c21` (stereo not given), in experiment [1], the activity remaining is 104%. For the same molecule, the remaining activity in experiment [2] is 118%.
Turning to `COc1cc2nc(N3CCN(C(=O)c4ccco4)CC3)nc(N)c2cc1OC`, the activity remaining in experiment [1] is 127%. Moreover, the remaining activity in experiment [2] is 84.9%.
Regarding `O=c1c(O)c(-c2ccc(O)c(O)c2)oc2cc(O)cc(O)c12`, the activity remaining in experiment [1] is 99.3%. Also, the remaining activity in experiment [2] was 122%.
`CCSC(=N)N`: the activity remaining in experiment [1] is 103%. Also, the remaining activity in experiment [2] is 93.6%.
Regarding `O=C(O)C1=CCCNC1`, in experiment [1], the activity remaining is 98.7%. For the same molecule, the remaining activity in experiment [2] was 96.8%.
On the same counts, the results for `CC12CC3CC(C)(C1)CC(N)(C3)C2` are 108% and 92.7%.
Take `COc1ccc(CN(CCN(C)C)c2ccccn2)cc1`: the activity remaining in experiment [1] is 118%. For the same molecule, the remaining activity in experiment [2] was 112%.
Turning to `O=c1ccc2ccc(O)c(O)c2o1`, the activity remaining in experiment [1] is 103%. The remaining activity in experiment [2] is 116%.
Consider `C[N+](C)(C)CCO`, for which the activity remaining in experiment [1] was 126%. Also, the remaining activity in experiment [2] is 112%.
With `CCN(CC)C(=S)SSC(=S)N(CC)CC`, in experiment [1], the activity remaining was 90.4%. Moreover, the remaining activity in experiment [2] was 89.3%.
With `O=C(O)CCc1nc(-c2ccccc2)c(-c2ccccc2)o1`, the activity remaining in experiment [1] is 111%. Further, in experiment [2], the remaining activity was 116%.
For `O=C1NC(=O)C(c2ccccc2)(c2ccccc2)N1`, the activity remaining in experiment [1] was 122%. Moreover, the remaining activity in experiment [2] is 124% and 101%.
`Clc1ccccc1C(c1ccccc1)(c1ccccc1)n1ccnc1`: the activity remaining in experiment [1] is 113%. Moreover, the remaining activity in experiment [2] is 117%.
For `NC/C=C/C(=O)O`, in experiment [1], the activity remaining was 107%. The remaining activity in experiment [2] is 101%.
On to `CC(C)COCC(CN(Cc1ccccc1)c1ccccc1)N1CCCC1` (stereo not given), for which the activity remaining in experiment [1] is 126%. For the same molecule, in experiment [2], the remaining activity was 91.4%.
On the same counts, the results for `CCCNCC(O)COc1ccccc1C(=O)CCc1ccccc1` (stereo not given) are 104% and 112%.
The like results for `CNCCCC12CCC(c3ccccc31)c1ccccc12` were, in that order, 105% and 109%.
The like results for `CC(=O)OCC1=C(C(=O)O)N2C(=O)[C@@H](NC(=O)Cc3cccs3)[C@H]2SC1` were, in that order, 109% and 117%.
In the case of `NC(=O)NO`, in experiment [1], the activity remaining was 121%. In addition, the remaining activity in experiment [2] was 117%.
On the same counts, the results for `CC(CN1c2ccccc2Sc2ccccc21)N(C)C` (stereo not given) are 78.1% and 109%.
As to `COc1ccc2cc([C@H](C)C(=O)O)ccc2c1`, in experiment [1], the activity remaining was 101%. For the same molecule, the remaining activity in experiment [2] was 91.4%.
Turning to `Nc1nc(N)c2nc(-c3ccccc3)c(N)nc2n1`, the activity remaining in experiment [1] is 114%. Further, the remaining activity in experiment [2] is 93.9%.
On to `CCN(CC)CCCC(C)Nc1c2ccc(Cl)cc2nc2ccc(OC)cc12` (stereo not given), for which the activity remaining in experiment [1] was 93.4%. Also, the remaining activity in experiment [2] was 115%.
On the same counts, the results for `Nc1ncnc2c1ncn2[C@@H]1O[C@H](CO)[C@@H](O)[C@H]1O` are 113% and 110%.
The like results for `Cc1cc(C(C)(C)C)c(O)c(C)c1CC1=NCCN1` were, in that order, 114% and 117%.
On the same counts, the results for `CCCCC[C@H](CC(=O)NO)C(=O)N[C@H](C(=O)N1CCC[C@H]1CO)C(C)C` are 109% and 111%.
`O=C(O)c1cc(=O)c2c(Cl)cc(Cl)cc2[nH]1`: the activity remaining in experiment [1] is 103%. Besides, in experiment [2], the remaining activity is 110%.
In the case of `CC(C)[N+](C)(CCOC(=O)C1c2ccccc2Oc2ccccc21)C(C)C`, in experiment [1], the activity remaining is 105%. Besides, the remaining activity in experiment [2] was 92.2%.
Turning to `CC(C)C(=O)Nc1ccc([N+](=O)[O-])c(C(F)(F)F)c1`, in experiment [1], the activity remaining was 115%. Also, in experiment [2], the remaining activity is 97.1%.
On the same counts, the results for `OCCN(CCO)c1nc(N2CCCCC2)c2nc(N(CCO)CCO)nc(N3CCCCC3)c2n1` are 89.5% and 92.9%.
Regarding `NC(CO)C(=O)NNCc1ccc(O)c(O)c1O` (stereo not given), in experiment [1], the activity remaining was 109%. Also, in experiment [2], the remaining activity is 111%.
Take `Cn1c(=O)c2[nH]c(C3CCCC3)nc2n(C)c1=O`: the activity remaining in experiment [1] is 97.7%. Also, in experiment [2], the remaining activity is 70.6%.
